Where “and” joins values, the source holds several entries; their conditions need not be identical. Equal entries are not always repeated. Calls of active or inactive are those of the source.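 How the source made its calls: active means compounds whose dose series gives a full or clear partial fitted curve of increased nuclear translocation; inconclusive means weak partial curve or effect only at the top dose; inactive means no dose-dependent translocation response.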 Where only a bound is given, the exact number is not on record here.
Potency means the concentration at half of the fitted maximal effect.

Chain of Glucocorticoid receptor (Homo sapiens) (P04150 whole entry, looked up): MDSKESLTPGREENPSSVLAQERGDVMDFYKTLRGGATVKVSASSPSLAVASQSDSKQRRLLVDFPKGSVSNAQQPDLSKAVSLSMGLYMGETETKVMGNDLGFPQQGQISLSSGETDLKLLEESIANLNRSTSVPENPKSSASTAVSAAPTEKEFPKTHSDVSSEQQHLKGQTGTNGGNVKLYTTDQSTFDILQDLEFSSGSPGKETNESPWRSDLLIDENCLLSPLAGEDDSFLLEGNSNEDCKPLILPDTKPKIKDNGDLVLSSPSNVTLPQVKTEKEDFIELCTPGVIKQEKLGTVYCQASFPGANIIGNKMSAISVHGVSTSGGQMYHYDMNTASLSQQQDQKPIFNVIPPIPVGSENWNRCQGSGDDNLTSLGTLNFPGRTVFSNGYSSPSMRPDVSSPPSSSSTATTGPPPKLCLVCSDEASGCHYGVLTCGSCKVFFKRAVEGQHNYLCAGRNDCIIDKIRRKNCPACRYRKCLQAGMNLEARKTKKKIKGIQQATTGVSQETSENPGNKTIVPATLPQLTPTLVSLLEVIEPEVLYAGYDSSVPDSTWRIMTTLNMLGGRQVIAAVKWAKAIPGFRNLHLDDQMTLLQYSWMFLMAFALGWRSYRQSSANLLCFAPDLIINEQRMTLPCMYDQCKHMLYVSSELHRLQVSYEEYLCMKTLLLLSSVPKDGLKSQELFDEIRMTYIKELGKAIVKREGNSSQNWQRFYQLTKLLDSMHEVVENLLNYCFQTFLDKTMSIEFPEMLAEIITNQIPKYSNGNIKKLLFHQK

This test addresses Glucocorticoid receptor (Homo sapiens) (UniProt P04150). Briefly: GR-GFP Redistribution (AID 450). The following applies: U2OS GR-GFP nuclear translocation, laser cytometry, 2 h. An excerpt: NIH Molecular Libraries Screening Centers Network [MLSCN]
NIH Chemical Genomics Center [NCGC]
The glucocorticoid receptor (GR) Redistribution assay (BioImage) enables the visualization of GR cytoplasmic to nuclear translocation by the use of a GR-GFP fusion. GR is normally cytosolic, however ligands such as dexamethasone, cause nuclear translocation where the protein binds to response elements and interacts with various co-factors to modulate transcription. Because both functional agonists and antagonists can induce nuclear translocation, this assay can detect ligands regardless of their effects on gene expression. GR-GFP expressing U20S cells were used here. Dexamethasone was the positive control for translocation and data normalization. Detection of nuclear translocation was performed in 1536-well plates using the Acumen laser scanning plate cytometer (TTP LabTech). Validation of this assay and a detailed protocol have been described.
NCGC Assay Protocol Summary:
GR-GFP U2OS cells were maintained in DMEM with Glutamax and high glucose, 1% v/v penicillin-streptomycin, and 0.5 mg/mL Geneticin. For cell culture, 10% […] fetal bovine serum (FBS) was used (Invitrogen #26140-079). For cell plating 10% dextran, charcoal-stripped FBS (Hyclone SH30068.03) was used. U2OS cells were trypsin treated, suspended in medium, and passed through a 40 um basket filter. The cells were seeded at 600 cells/5 uL/well into clear-bottom black sided 1536-well plates and incubated for approximately 20 hrs, 37degC, 5%, CO2 in a tissue culture incubator. Twenty-three nL of compound was delivered by pin tool and the plates were incubated as above for 2 hrs. The compounds were tested as a 7-point titration ranging from 46 uM to 0.6 nM. The cells were fixed using the Kalypsys Washer/Dispenser station. The fixing protocol involved aspiration of the cell media, addition of 6 uL/well of PBS, aspiration of PBS, addition of 5uL/well of 100% methanol, aspiration of methanol, and addition of 3 uL/well PBS with 1.5 uM propidium iodide (PI). The plates were read by the Acumen Explorer using a 1 x 8 um scan of the whole well area. PI fluorescence triggered the collection of PI and GFP signals. A nuclei population was defined by a 10 to 100 um width and depth filter that eliminated small and large fluorescent particles. Two subpopulations of nuclei were then defined by peak intensity of GFP fluorescence to obtain translocated and untranslocated objects. The number of translocated objects was used for data normalization.
Keywords: NIH Roadmap, MLSCN, MLI, MLSMR, sOGT, qHTS, NCGC
As to `COCCOC(=O)C1=C(C)NC(C)=C(C(=O)OC(C)C)C1c1cccc([N+](=O)[O-])c1` (stereo not given), the Potency was > 20.6 µM (inactive).
Next, `O=C1NCN(c2ccccc2)C12CCN(CCCC(c1ccc(F)cc1)c1ccc(F)cc1)CC2`: > 46 µM (inactive) and > 20.6 µM (inactive).
For `C[C@]12C=CC(=O)C=C1CC[C@H]1[C@@H]3C[C@@H](O)[C@](O)(C(=O)CO)[C@@]3(C)C[C@H](O)[C@@]12F` the value was 0.148 µM (active); for `CN(C)CCCN1c2ccccc2Sc2ccc(C(F)(F)F)cc21`, > 46 µM (inactive) and > 20.6 µM (inactive); for `C[C@]12CCC(=O)C=C1CC[C@@H]1[C@@H]2CC[C@@]2(C)[C@H]1CC[C@]2(O)C(=O)CO`, 0.0458 µM (active).
With `CN(C)C(=O)Oc1ccc[n+](C)c1`, the Potency is > 46 µM (inactive) and > 20.6 µM (inactive).
Turning to `Fc1ccc(C(c2ccc(F)cc2)N2CCN(C/C=C/c3ccccc3)CC2)cc1`, the Potency is > 20.6 µM (inactive).
For `Nc1nc(N)c2nc(-c3ccccc3)c(N)nc2n1` the value was > 46 µM (inactive) and > 20.6 µM (inactive); for `C[n+]1cc2c3c(ccc2c2ccc4cc5c(cc4c21)OCO5)OCO3`, 6.57 µM (active); for `COCC(=O)O[C@]1(CCN(C)CCCc2nc3ccccc3[nH]2)CCc2cc(F)ccc2[C@@H]1C(C)C`, > 46 µM (inactive).
On to `CC(=O)Nc1nnc(S(N)(=O)=O)s1`, for which the Potency was > 46 µM (inactive) and > 20.6 µM (inactive).
For `COc1cc(C(=O)OCCCN2CCCN(CCCOC(=O)c3cc(OC)c(OC)c(OC)c3)CC2)cc(OC)c1OC` the value was > 46 µM (inactive) and > 20.6 µM (inactive).
Regarding `N[C@@H](COP(=O)(O)O)C(=O)O`, the Potency was > 46 µM (inactive).
For `NC(N)=NC(=O)Cc1c(Cl)cccc1Cl` the value was > 46 µM (inactive) and > 20.6 µM (inactive); for `CCN(CC)CCNC(=O)c1ccc(NC(C)=O)cc1`, > 46 µM (inactive) and > 20.6 µM (inactive).
For `Cc1ccc(S(=O)(=O)NC(=O)NN2CCCCCC2)cc1` the value was > 46 µM (inactive) and > 20.6 µM (inactive); for `CCO/C([O-])=N/c1c[n+](N2CCOCC2)no1`, > 46 µM (inactive) and > 20.6 µM (inactive); for `CN/C(=C\[N+](=O)[O-])NCCSCc1ccc(CN(C)C)o1`, > 46 µM (inactive) and > 20.6 µM (inactive).
Next, `COc1ccc2c(c1OC)C(=O)O[C@@H]2[C@H]1c2c(cc3c(c2OC)OCO3)CCN1C`: > 46 µM (inactive) and > 20.6 µM (inactive); `CC(=O)OCC1=C(C(=O)O)N2C(=O)[C@@H](NC(=O)Cc3cccs3)[C@H]2SC1`: > 20.6 µM (inactive).
Consider `C[C@]12CCC(=O)C=C1CC[C@@H]1[C@@H]2C(=O)C[C@@]2(C)[C@H]1CC[C@]2(O)C(=O)CO`, for which the Potency is 0.818 µM (active).
For `COc1ccc([C@@H]2Sc3ccccc3N(CCN(C)C)C(=O)[C@@H]2OC(C)=O)cc1` the value was > 46 µM (inactive) and > 20.6 µM (inactive).
Next, `Cc1ccc(Cl)c(Nc2ccccc2C(=O)O)c1Cl`: > 46 µM (inactive) and > 20.6 µM (inactive); `NCCCNCCSP(=O)(O)O`: > 46 µM (inactive); `CC(C)[N+](C)(CCOC(=O)C1c2ccccc2Oc2ccccc21)C(C)C`: > 46 µM (inactive) and > 20.6 µM (inactive).
For `CO[C@@]1(NC(=O)CSCC#N)C(=O)N2C(C(=O)O)=C(CSc3nnnn3C)CS[C@@H]21` the value was > 20.6 µM (inactive); for `O=C(O)CN(CCN(CC(=O)O)CC(=O)O)CCN(CC(=O)O)CC(=O)O`, > 46 µM (inactive) and > 20.6 µM (inactive).
For the molecule `CN(C(=O)CCCOc1ccc2[nH]c(=O)ccc2c1)C1CCCCC1`, the Potency is > 46 µM (inactive).
For `O=C(CCNNC(=O)c1ccncc1)NCc1ccccc1` the value was > 46 µM (inactive) and > 20.6 µM (inactive).
For `CC(C)NNC(=O)c1ccncc1`, the Potency was > 46 µM (inactive) and > 20.6 µM (inactive).
Next, `CCCCNc1ccc(C(=O)OCCN(C)C)cc1`: > 46 µM (inactive) and > 20.6 µM (inactive); `CCOC(=O)C1=C(C)NC(C)=C(C(=O)OC)C1c1cccc(Cl)c1Cl` (stereo not given): > 20.6 µM (inactive).
For `O=C(O)CP(=O)(O)O` the value was > 46 µM (inactive); for `COc1cc2c(cc1OC)-c1cc(=Nc3c(C)cc(C)cc3C)n(C)c(=O)n1CC2`, > 46 µM (inactive); for `C[N+](C)(C)CCCCCCCCCC[N+](C)(C)C`, > 46 µM (inactive) and > 20.6 µM (inactive).
Next, `CN(C)[C@@H]1C(=O)C(C(N)=O)=C(O)[C@@]2(O)C(=O)C3=C(O)c4c(O)ccc(Cl)c4[C@@H](O)[C@H]3C[C@@H]12`: > 20.6 µM (inactive).
As for `Cc1nc2sccn2c(=O)c1CCN1CCC(=C(c2ccc(F)cc2)c2ccc(F)cc2)CC1`, the Potency is > 46 µM (inactive) and > 20.6 µM (inactive).
Next, `CC(=O)Oc1cc(C(C)C)c(OCCN(C)C)cc1C`: > 46 µM (inactive) and > 20.6 µM (inactive).
For `C#CCN(C)CCCOc1ccc(Cl)cc1Cl` the value was > 46 µM (inactive) and > 20.6 µM (inactive); for `CCN(CC)CCOCCOC(=O)C1(c2ccccc2)CCCC1`, > 46 µM (inactive) and > 20.6 µM (inactive).
